Test results reported in PubChem BioAssay (NCATS).
Inconclusive results are not listed. Where a call stands in place of a potency, no number is given. Values without a mark were called inactive. Active and inactive are the calls of the source. Calls follow the shape of the dose curve; as a rule, active = well fitted cell-killing curve with a large enough effect; inconclusive = small, poorly fitted or top-dose-only effect, or effect the other way; inactive = flat fitted curve, though single readings scatter. *1 amine or outer side, *2 acyl side, *3 side chain or, on linkers, in order; H or OH if unused. Where a SMILES comes first, the peptide text is derived from it. [ ]: non-standard residue; d: D form. The star is where a group is joined. X13 = O=C(C(CC(O)CO)O[*:1])[*:2]; NMeV = CN[CH](C(=O)O)C(C)C; βNA = c1ccc2cc(N*)ccc2c1; Cbz = O=C(OCc1ccccc1)*; NMeA = CN[CH](C)C(=O)O; βAla = NCCC(=O)O

Tested on: Hek293T
Assay: Primary qHTS to identify gynecologic anti-cancer compounds using libraries of approved drugs and bioactive compounds (AID 1345084); also: nearly all actives have a fitted effect of over 55% in size
Details: Gynecologic cancer cell panel viability, ATPlite luminescence, 48 h, control line for the selectivity index; series mostly up to 57.5 µM
Outline: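 ATP-based viability (ATPlite), 1,000 cells/well, 16 h pre-incubation, 48 h compound at 37 C, 5% CO2, 15 min RT before read.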

| SMILES | Potency | activity change, negative = cytotoxicity |
| --- | --- | --- |
| NC(N)=NCCC[C@H](NC(=O)c1sccc1NS(=O)(=O)c1cccc2nsnc12)C(=O)O | inactive | – |
| Nc1ccc(-n2nc(C(F)(F)F)cc2C(F)(F)F)cc1 | inactive | – |
| C[C@H](O)C(O)(C(=O)OCc1ccccc1NC(=O)CCC(N)C(=O)O)[C@H](C)O (some centres undefined) | inactive | – |
| CC[C@H](NC(=O)c1c(O)c(-c2ccccc2)nc2ccccc12)c1ccccc1 | inactive | – |
| CC/C=C/C(O)C(O)C1=C(C)C(=O)C2(O1)C(=O)NC(OC)(C(=O)c1ccccc1)C2O (centres undefined) | inactive | – |
| Fc1cccc(CN(C2=NCCN2)c2c(Cl)cccc2Cl)c1 | inactive | – |
| O=C(O)CCc1cccc(O)c1O[C@@H]1O[C@H](CO)[C@@H](O)[C@H](O)[C@H]1O | inactive | – |
| CCC(C)/C=C(C)/C=C/C1=CC2=CC(=O)C(C)(O)C(OC(C)=O)C2CO1 (centres undefined) | inactive | – |
| CC1CC(O)/C=C/C(O)/C=C\C(=O)O1 (centres undefined) | inactive | – |
| CC(C)CC(NC(=O)OCc1ccccc1)C(=O)NC(CC(C)C)C(=O)NC(CCC(=O)O)C(=O)Nc1ccc2ccccc2c1 (stereo not drawn) (Cbz-Leu-Leu-Glu-βNA; configuration not given here) | inactive | – |
| COCc1c(O)c(C(=O)O)c(C)c2c1OC(=O)c1c(C)cc(O)c(CO)c1O2 | inactive | – |
| C=C(C(=O)O)C1CC(O)C2(C)CCCC(C)(O)C2C1 (centres undefined) | inactive | – |
| C=C[C@H]1[C@H](O[C@@H]2O[C@H](CO)[C@@H](O)[C@H](OC(=O)/C=C/c3ccc(O)c(OC)c3)[C@H]2O)OC=C2C(=O)OCC[C@]21O | inactive | – |
| COC(=O)C1(O)C(OC(C)=O)CCC2C3(CC(c4ccoc4)OC3=O)C(C)=CCC21C(=O)OC (centres undefined) | inactive | – |
| O=C(Nc1cc(-c2ccccc2)nn1-c1ccccc1F)c1ccc([N+](=O)[O-])cc1 | inactive | – |
| Cc1sc(C)c(C(=O)NC2(c3ccc(C(=O)O)cc3)CC2)c1Cc1ccc(C(F)(F)F)cc1 | inactive | – |
| COc1cc([C@@H](O[C@@H]2O[C@H](CO)[C@@H](O)[C@H](O)[C@H]2O)[C@@H]2CO[C@H](c3ccc(O)c(OC)c3)[C@H]2CO)ccc1O | inactive | – |
| CC(C)NC(=O)c1ccc(C#Cc2ccncc2)cn1 | inactive | – |
| O=C(O)CC/C=C\C[C@H]1CO[C@@H](c2ccccc2Cl)O[C@H]1c1ccccc1O | inactive | – |
| CC(C)=CCc1cc(O[C@@H]2O[C@H](CO[C@@H]3OC[C@](O)(CO)[C@H]3O)[C@@H](O)[C@H](O)[C@H]2O)ccc1O | inactive | – |

| SMILES | Potency | activity change, negative = cytotoxicity |
| --- | --- | --- |
| CC1(C)[C@@H]2CC=C(CO[C@@H]3O[C@H](CO[C@@H]4OC[C@H](O)[C@H](O)[C@H]4O)[C@@H](O)[C@H](O)[C@H]3O)[C@H]1C2 | inactive | – |
| COc1ccc(C2C(C(=O)O)C(C(=O)O)C2c2ccc(OC)cc2O[C@@H]2O[C@H](CO)[C@@H](O)[C@H](O)[C@H]2O)c(O[C@@H]2O[C@H](CO)[C@@H](O)[C@H](O)[C@H]2O)c1 (some centres undefined) | inactive | – |
| C=C(C)C1CCC2(C(=O)OC3OC(COC4OC(CO)C(O)C(O)C4O)C(OC4OC(C)C(O)C(O)C4O)C(O)C3O)CCC3(C(=O)O)C(CCC4C5(C)CCC(=O)C(C)(C)C5CCC43C)C12 (centres undefined) | – | 0.77% [at 11.6 µM] |
| CC1=C(CC/C(C)=C/C(=O)O)[C@@]2(C)CCCC(C)(C)C2CC1=O (some centres undefined) | inactive | – |
| C[C@]12CCC[C@](C)(C(=O)O)C1[C@@H](O)[C@@H](O)C13CC(CCC12)C(CO)(O[C@@H]1O[C@H](CO)[C@@H](O)[C@H](O)[C@H]1O)C3 (some centres undefined) | inactive | – |
| COc1cc(O)cc(C)c1C(=O)O[C@H]1[C@@H](O)[C@@H](n2ccc(=O)[nH]c2=O)O[C@@H]1CO | inactive | – |
| C=C1C(=O)O[C@@H]2C[C@]3(C)[C@@H](CCC(C)=O)[C@@H]3C[C@H]12 | inactive | – |
| C=C1CC[C@@]2(OC1)O[C@H]1CC3[C@@H]4CC=C5C[C@@H](O)C[C@@H](O[C@@H]6OC[C@H](O)[C@H](O)[C@H]6O[C@@H]6O[C@@H](C)[C@H](O)[C@@H](O)[C@H]6O)[C@]5(C)C4CC[C@]3(C)[C@H]1[C@@H]2C (some centres undefined) | inactive | – |
| C/C=C(\C)C(=O)OCC1OC(OCC2OC(OC3(CO)OC(CO)C(O)C3O)C(O)C(O)C2O)C(O)C(O)C1O (centres undefined) | inactive | – |
| COC(=O)C1=CO[C@@H](O[C@@H]2O[C@H](CO)[C@@H](O)[C@H](O)[C@H]2O)/C(=C\CO)[C@@H]1CC(=O)OCCc1ccc(O)cc1 | inactive | – |
| CCC(C)C1NC(=O)C2CCCN2C(=O)C(CC(O)CO)OC(=O)CCNC(=O)C(C)N(C)C(=O)C(C(C)C)N(C)C1=O (centres undefined) (cyclo([X13]PI[NMeV][NMeA][βAla]); configuration not given here) | inactive | – |
| O=C(C[C@@H]1C(C(=O)O)=CO[C@@H](O[C@@H]2O[C@H](CO)[C@@H](O)[C@H](O)[C@H]2O)/C1=C\CO)OCCc1ccc(O)cc1 | inactive | – |
| COC(=O)[C@H](O)[C@H]1C(C)(C)[C@H](OC(C)=O)[C@@]2(O)C(=O)[C@]1(C)C1CC[C@]3(C)C(CC(=O)O[C@H]3c3ccoc3)[C@]13O[C@@H]32 (some centres undefined) | inactive | – |
| CC(=O)c1c(C)cccc1O[C@@H]1O[C@H](CO)[C@@H](O)[C@H](O)[C@H]1O | inactive | – |
| C/C=C(\C)C(=O)OC1CC2C(CC=C3CC(OC4CC(OC)C(OC5CC(OC)C(OC6CC(OC)C(OC7CC(OC)C(OC8CC(OC)C(OC9OC(CO)C(O)C(O)C9O)C(C)O8)C(C)O7)C(C)O6)C(C)O5)C(C)O4)CCC32C)C2(O)CCC(C(C)=O)C12C (centres undefined) | – | -0.353% [at 6.55 µM] |
| COc1ccc2[nH]c(S(=O)Cc3ncc(C)c(OC)c3C)nc2c1 (centres undefined) | inactive | – |
| COc1cc(C)c(C(=O)OC2C(C)OC(OC3CCC(C)C4C3C=C(C)C3/C(C)=C\CC/C(C)=C/C5(C)C=C(C(=O)O)C(C)CC56OC(=O)/C(=C(\O)C34C)C6=O)C(O)C2O)c(OC)c1 (centres undefined) | – | 6.05% [at 11.6 µM] |
| COc1ccc(/C=C/C(=O)O[C@@H]2[C@@H](O[C@@H]3O[C@H](CO)[C@@H](O)[C@H](O)[C@H]3O)[C@@H](O)[C@H](O[C@H]3C4C=CO[C@@H](O[C@@H]5O[C@H](CO)[C@@H](O)[C@H](O)[C@H]5O)C4[C@@]4(CO)O[C@@H]34)O[C@H]2C)cc1 (some centres undefined) | – | 2.2% [at 11.6 µM] |
| CC(C)C1NC(=O)C(CC2(O)c3ccccc3N3C(=O)C(Cc4ccccc4)NC32)NC1=O (centres undefined) | inactive | – |
